These results are taken from ChEMBL document CHEMBL1157539, “Thousands of chemical starting points for antimalarial lead identification” (Nature, 2010).

What all share (format): functional
The subject of test [1] is Plasmodium falciparum. The experiment in a line: GSK_TCMDC: Inhibition of Plasmodium falciparum 3D7 in whole red blood cells, using parasite LDH activity as an index of growth. Test compounds present at 2uM.
The test system of test [2] is Plasmodium falciparum. The experiment in a line: GSK_TCMDC: Inhibition of Plasmodium falciparum Dd2 in whole red blood cells, using parasite LDH activity as an index of growth. Test compounds present at 2uM.
The subject of test [3] is HepG2. Put plainly: GSK_TCMDC: Percent inhibition of human HepG2 cell line. Test compounds present at 10uM.

In the case of `Cc1cccc2nc(-c3cccc(-c4cccc(NC(=O)Nc5ccc(Cl)cc5)c4)c3)[nH]c12`, the results for the Inhibition in test [1], in test [2] and in test [3] were 100%, 94% and 23%, respectively.
With `COc1cc2nc(C)nc(Nc3ccc4c(ccn4Cc4ccccc4)c3)c2cc1OC.Cl`, the Inhibition in test [1] amounted to 100%; in test [2], 99%; in test [3] it was 2%.
Regarding `Cl.O=C(Nc1ccc(C(=O)OCC2CCCN3CCCCC23)cc1)c1ccc([N+](=O)[O-])cc1` (configuration not stated), the results for the Inhibition in test [1], in test [2] and in test [3] were 95%, 25% and 5%, respectively.
For `COc1cc2nccc(Nc3cccc(Oc4ccccc4)c3)c2cc1OC.Cl`, the values for the Inhibition in test [1], in test [2] and in test [3] were 100%, 95% and 25%, respectively.
As for `CC(=O)Nc1ccc(-c2nc3ccc(-c4nc5ccc(NC(C)=O)cc5[nH]4)cc3[nH]2)cc1`, the Inhibition in test [1] was found to be 99%; in test [2], 99%; in test [3], 0%.
Turning to `O=C1C(C2CCC(c3ccc(Cl)cc3)CC2)=C2OCC3COC2(O3)c2ccccc21` (configuration not stated), the Inhibition was 98% in test [1], 97% in test [2] and 7% in test [3].
For `CCCn1c(O)nnc1SCC(=O)Nc1cc(C(F)(F)F)ccc1Cl` the same measures were 96%, 94% and 0%.
On to `COc1ccc(O)c(C(=O)c2cnc3c(c2)c(-c2ccc(F)cc2)c(C#N)c(=O)n3C)c1`, for which the Inhibition in test [1] was determined as 92%; in test [2], 14%; in test [3] it was 7%.
For `Br.CC1(C)NC(N)=NC(=N)N1OCCCOc1ccc([N+](=O)[O-])cc1` the same measures were 94%, 80% and 68%.
For `CC(C)Cn1c(Sc2ccc(C#N)c([N+](=O)[O-])c2)nnc1-c1ccccc1` the same measures were 83%, 12% and 17%.
Turning to `c1csc(-c2nc(N3CCCCC3)ncc2-c2ccsc2)n1`, the Inhibition in test [1] worked out at 89%; in test [2] it was 72%; in test [3], 0%.
`CCNc1cc(C(=O)N[C@@H](Cc2ccccc2)[C@H](O)CNC2(C)CCCCC2)cc(N2CCCCS2(=O)=O)c1.Cl`: the Inhibition in test [1] amounted to 100%; in test [2], 98%; in test [3] it was 13%.
`Cl.NC1CCN(CCc2ccc(NS(=O)(=O)c3ccc(-c4ccccc4)cc3)cc2)CC1`: the Inhibition in test [1] came out at 100%; in test [2], 19%; in test [3], 17%.
Regarding `COc1ccc2nccc([C@@H](O)CN3CCC(NC(=O)/C=C/c4ccc(Cl)c(C(F)(F)F)c4)CC3)c2c1`, the Inhibition in test [1] was 100%; in test [2], 89%; in test [3] it was 11%.
As for `Cc1cc([N+](=O)[O-])ccc1NC(=O)Nc1cccc(C(F)(F)F)c1`, the figures for the Inhibition in test [1], in test [2] and in test [3] were 100%, 100% and 15%, respectively.
`COc1ccc(-c2nccc(NC(=N)NCc3ccccc3)n2)cc1`: the figures for the Inhibition in test [1], in test [2] and in test [3] were 83%, 21% and 27%, respectively.
Take `CC1(C)N=C(N)N=C(N)C1c1ccc(Cl)cc1.Cl` (configuration not stated): the Inhibition in test [1] is recorded as 96%; in test [2] it was 0%; in test [3] it was 16%.
In the case of `Cc1ccccc1-c1cc(=O)c2cc(NC(=O)c3cccs3)ccc2o1`, the Inhibition in test [1] turned out to be 96%; in test [2] it was 95%; in test [3] it was 22%.
As for `O=C(Nc1ccc(F)cc1)c1ccc(C(=O)NC2CCN(CC3CCCCC3)CC2)cc1.O=C(O)C(F)(F)F`, the Inhibition is given as 99% in test [1], 0% in test [2] and 34% in test [3].
Regarding `Cl.N#Cc1ccc(-c2ccc(C(=O)Nc3ccc4c(c3)CCN(C3CCC3)CC4)nc2)cc1`, the results for the Inhibition in test [1], in test [2] and in test [3] were 99%, 63% and 21%, respectively.
As for `CC(=O)c1cccc2c(NC(=O)Nc3ccc4nccc(N5CCN(C)CC5)c4c3)cccc12.Cl`, the figures for the Inhibition in test [1], in test [2] and in test [3] were 99%, 94% and 13%, respectively.
Regarding `O=C(O)C(F)(F)F.c1ccc(CNCc2ccc(-c3ccc(-c4nc5ccccc5[nH]4)cc3)cc2)cc1`, the Inhibition is listed as 100% in test [1], 93% in test [2] and 32% in test [3].
As to `O=C(/C=C/c1ccc(Cl)c(Cl)c1)NCCCCCN1CCCN(C(=O)Nc2ccc(OC(F)F)cc2)CC1`, the Inhibition in test [1] was 99%; in test [2] it was 0%; in test [3], 39%.
Consider `COc1ccc(CNC2CCN(C)CC2)cc1-c1ccc(S(=O)(=O)NCc2ccccc2)c(F)c1.O=C(O)C(F)(F)F`, for which the Inhibition in test [1] was found to be 100%; in test [2] it was 97%; in test [3], 53%.
As to `CC(C)(C)c1ccc(NC(=O)c2ccc(CN3CCCN(CC4CCCCC4)CC3)cc2)cc1.O=C(O)C(F)(F)F`, the Inhibition in test [1] was found to be 99%; in test [2], 64%; in test [3] it was 54%.
For the molecule `CN1CCC(NC(=O)c2cc(Oc3ccc4c(c3)CCN4C(=O)Nc3cccc(C(F)(F)F)c3)ccn2)CC1.O=C(O)C(F)(F)F`, the Inhibition in test [1] stood at 92%; in test [2], 17%; in test [3], 16%.
The matching figures for `Cc1cc(NC(=O)c2cc(Br)ccc2Cl)n(-c2nc(C)c(C)c(=O)[nH]2)n1`: 91%, 83% and 54%.
In the case of `CC1(C)N=C(N)N=C(N)N1OCCCCON1C(N)=NC(N)=NC1(C)C`, the Inhibition was 97% in test [1], 95% in test [2] and 54% in test [3].
Regarding `CS(=O)(=O)c1cccc(-c2cnc(N)c3cc(-c4ccc(F)cc4)ccc23)c1`, the Inhibition is 91% in test [1], 33% in test [2] and 28% in test [3].

Broadly, the Inhibition is the drop in the measured response relative to a control, in per cent. Higher therefore signals strong suppression.
